Rows were chosen to be rich in hits. Some 2.7% of all compounds tested hit in one or more screens of this group.
MPTP block – permeability transition pore inhibition; isolated mouse mitochondria, Ca2+ swelling absorbance, 30 min; inhibition, % at 10 µM; 360,000 tested, 1.4% active; AID 602449;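 active means inhibition of 50% or more, scaled per plate between neutral and stimulator controls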;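 further: 0% = DMSO wells given calcium and 100% = 1 mM EGTA wells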
ATG4B inhibitor – inhibitors of human ATG4B cysteine protease; Q9Y4P1; ATG4B cleavage of LC3-PLA2, NBD-HPC fluorescence, 1 h; inhibition, % at 8.33 µM; 340,000 tested, 0.51% active; AID 504462; in the data active means inhibition above about 40%
CendR NRP1 mod – NRP-1/CendR interaction modulation. O14786. FAM-RPARPAR peptide binding to NRP-1, fluorescence polarization. 360,000 tested, 0.85% active. inhibition, % at 25 µM;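 active means inhibition or corrected inhibition above about 18%, plus a signal ratio from 0.5 to 1.5, limit read from the data, passing the limit was not always enough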
Target sequence (O14786 whole entry, looked up): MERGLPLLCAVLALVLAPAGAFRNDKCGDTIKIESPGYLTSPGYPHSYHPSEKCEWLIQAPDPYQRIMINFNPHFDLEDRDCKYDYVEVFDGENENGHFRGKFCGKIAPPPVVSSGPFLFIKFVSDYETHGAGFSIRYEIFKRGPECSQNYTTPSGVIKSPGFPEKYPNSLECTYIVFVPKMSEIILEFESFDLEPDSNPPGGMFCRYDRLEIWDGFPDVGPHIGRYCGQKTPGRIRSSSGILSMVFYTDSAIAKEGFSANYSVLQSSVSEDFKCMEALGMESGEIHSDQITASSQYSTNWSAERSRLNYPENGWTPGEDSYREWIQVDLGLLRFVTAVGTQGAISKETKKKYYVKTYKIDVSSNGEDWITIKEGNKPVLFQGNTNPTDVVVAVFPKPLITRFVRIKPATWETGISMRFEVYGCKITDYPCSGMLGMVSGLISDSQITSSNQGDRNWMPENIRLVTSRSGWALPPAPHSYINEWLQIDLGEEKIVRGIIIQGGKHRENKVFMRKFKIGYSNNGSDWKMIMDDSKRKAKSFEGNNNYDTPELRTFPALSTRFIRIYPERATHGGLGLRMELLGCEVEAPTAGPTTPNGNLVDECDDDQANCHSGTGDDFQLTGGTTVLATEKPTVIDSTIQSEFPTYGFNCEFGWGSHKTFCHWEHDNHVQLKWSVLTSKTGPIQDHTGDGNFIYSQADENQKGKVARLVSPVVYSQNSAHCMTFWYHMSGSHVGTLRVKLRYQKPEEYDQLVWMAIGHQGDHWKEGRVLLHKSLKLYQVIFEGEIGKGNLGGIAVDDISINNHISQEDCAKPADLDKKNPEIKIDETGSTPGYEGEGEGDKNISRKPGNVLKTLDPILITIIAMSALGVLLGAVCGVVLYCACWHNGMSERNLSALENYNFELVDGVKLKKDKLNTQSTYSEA
CFTR F508del cor – correctors of CFTR F508del function in bronchial epithelial cells | CFBE cells, YFP halide quenching; stimulated with forskolin plus potentiator P3; % fluorescence drop versus neutral controls | activity (quench increase), % at 7.58 µM | 350,000 tested, 0.36% active | AID 720511;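 active means mean added fluorescence quench of at least 8% versus neutral control, with both replicates also reaching 8%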;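 further: cells transiently co-express mutant CFTR-F508del with the halide-sensitive YFP; corrector assay measuring rescue of mutant channel to the surface after 24 h compound exposure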
SKN-1 block – inhibitors of C. elegans SKN-1. C. elegans VP596 Pgst-4::GFP/RFP ratio, acrylamide-induced, 24 h. inhibition, % at 21.8 µM. 360,000 tested, 0.49% active;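 active means interference check ratio from 0.5 to 1.5 plus GFP to RFP signal ratio inhibition reaching or exceeding a fixed threshold, cut at about 30% in these data, passing the limit was not always enough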
Active calls of the source: *; / = not tested or not shown.

SMILES | MPTP block | ATG4B inhibitor | CendR NRP1 mod | CFTR F508del cor | SKN-1 block
CCCOc1ccc2cc(-c3ccccn3)c(=O)oc2c1 | 2 | 0 | -1 | 2 | 45*
COCCNC(=O)C[C@@H]1C[C@H]2c3cc(NC(=O)C4CCOCC4)ccc3O[C@H]2[C@H](CO)O1 | / | / | / | 0 | /
CCCC(=O)N1CCCC(c2cc(C(=O)Nc3ccc4c(c3)OCO4)no2)C1 (stereo not drawn) | 1 | / | 0 | -4 | 7
CC(C)(C)c1csc(NC(=O)Cc2cccs2)n1 | 0 | 2 | -6 | 9.7* | -11
O=C(c1ccc(Cl)c(S(=O)(=O)N2CCCC2)c1)N1CCN(c2ccccc2)CC1 | 0 | -7 | 37* | 3 | 1
C[C@H](NC(=O)c1nc[nH]c1C(=O)NCCCCCNC(=O)OC(C)(C)C)c1ccccc1 | -1 | -7 | 28* | 4 | 19
O=S1(=O)C=C(Oc2ccc3ccccc3c2)c2ccccc21 | 1 | -9 | 4 | / | 37*
CC1=C(C(=O)OCc2ccccc2)C(c2ccc([N+](=O)[O-])cc2)NC(=O)N1CCCC(=O)O (stereo not drawn) | -1 | 11 | 33* | 0 | 4
COCCCNC(=S)NC1CC2CCC(C1)N2Cc1ccccc1 (stereo not drawn) | -1 | 10 | 48* | 0 | -3
NC(=NCCc1ccc(Cl)cc1)NS(=O)(=O)c1ccccc1 | 1 | -10 | 10 | -1 | 10
C[C@@](Cc1ccc(O)c(O)c1)(NN)C(=O)O | -2 | 7 | -3 | 8.4* | 6
CCN(C(C)=O)c1cnc(C=NNC(N)=S)c2ccccc12 | 0 | 2 | 3 | 3 | 12
Cc1ccc(S(=O)(=O)N2CCC(=O)N(C(COCc3cccc(C(F)(F)F)c3)C(C)C)CC2)cc1 (stereo not drawn) | -3 | -9 | 23* | / | -7
CCN(CC)S(=O)(=O)c1cccc(C(=O)N[C@H](C(=O)Nc2nc3ccccc3s2)C(C)C)c1 | 5 | -7 | -6 | -1 | 5
O=C(COC(=O)c1cc([N+](=O)[O-])ccc1N1CCOCC1)Nc1c(Cl)cccc1Cl | -1 | -7 | 13 | 11* | -7
O=C(CCCOc1ccccc1)N1CCc2ccccc2C1 | 1 | 15 | -4 | / | 5
C[C@H](CO)N1C[C@H](C)[C@H](CN(C)Cc2ccc(Cl)c(Cl)c2)Oc2ccc(NC(=O)NC3CCCCC3)cc2CC1=O | / | / | / | 0 | /
COc1ccc(C(=O)Nc2cccc(OC(=O)c3ccco3)c2)cc1 | -1 | -1 | 10 | 0 | 3
CC(=O)c1ccc(NC(=O)CSC2=NS(=O)(=O)c3cc(Cl)ccc3N2)cc1 | -2 | -13 | -2 | 2 | 2
Clc1ccccc1N=Nc1ccccn1 | 0 | 2 | 41* | 1 | 24
C[C@@H]1CN([C@H](C)CO)C(=O)c2cc(NC(=O)c3ccccc3)ccc2O[C@@H](C)CCCCO[C@H]1CN(C)C(=O)Cc1ccccc1 | / | / | / | 3 | /
COCC(=O)N1CC[C@@H]2[C@@H](CO)Nc3ccc(-c4ccc(C#N)cc4)cc3[C@@H]21 | / | / | / | 1 | /
C[C@@H](NC(=O)c1[nH]cnc1C(=O)Nc1cccc(Cl)c1)c1ccccc1 | 3 | -23 | 26* | 0 | 10
CSc1ccc(-c2cc(=O)c3ccccc3o2)cc1 | 2 | -6 | -9 | 2 | 47*
Cc1cc(NC(=O)CCC(=O)N(Cc2cccs2)C(C)(C)C(=O)NC2CCCCC2)no1 | 0 | -12 | 20* | 3 | 9
SMILES | MPTP block | ATG4B inhibitor | CendR NRP1 mod | CFTR F508del cor | SKN-1 block
CCNC(=O)C[C@H]1CC[C@H]2[C@@H](COc3ccc(NC(=O)Nc4ccccc4Cl)cc3C(=O)N2C)O1 | / | / | / | -1 | /
CC(=O)c1cccc(NS(=O)(=O)c2ccc3c(c2)oc(=O)n3C)c1 | 4 | -4 | 3 | / | 37*
Cc1ccn2c(-c3csc(NCc4ccccc4)n3)c(C)nc2c1 | 10 | 11 | 25* | / | 11
CCC1(CC)C(=O)NN(c2ccccc2)C1=O | -5 | -6 | 27* | / | -3
COc1cccc(Nc2nc(-c3sc(NC(=O)c4ccccc4)nc3C)cs2)c1 | 0 | -1 | -16 | 9.1* | 14
CC(C)NC(=O)N(C)C[C@H]1Oc2ccc(NS(=O)(=O)c3cn(C)cn3)cc2CC(=O)N([C@H](C)CO)C[C@H]1C | / | / | / | -1 | /
Cn1c(SCCS(=O)(=O)c2ccc(Cl)cc2)nnc1-c1ccccc1 | -3 | 3 | 32* | / | 11
CC(=O)Nc1cccc(-c2csc(NCc3ccccc3)n2)c1 | -2 | -5 | 26* | 0 | -3
CO[C@@H]1CN(C)C(=O)c2cc(NS(C)(=O)=O)ccc2OC[C@@H](C)N(C(=O)C2CCOCC2)C[C@H]1C | / | / | / | 1 | /
C[C@@H]1CN([C@H](C)CO)C(=O)c2cc(C#CCc3ccccc3)cnc2O[C@H]1CN(C)C(=O)C1CCOCC1 | / | / | / | 0 | /
C[C@@H]1CN([C@H](C)CO)C(=O)c2cc(C#CC3CCCCC3)cnc2O[C@@H]1CN(C)S(=O)(=O)c1ccc(F)cc1 | / | / | / | 4 | /
COCC(=O)NCc1ccc2c(c1)cc(C)n2C | 2 | -10 | -1 | 2 | 47*
N[C@@H](Cc1ccccc1)C(=O)N1CCC(C(=O)N[C@@H](Cc2c[nH]c3ccccc23)C(=O)O)CC1 | -1 | -10 | 11 | 1 | -22
Cc1cc(S(=O)(=O)c2ccc([N+](=O)[O-])cn2)ccc1Br | 12 | 2 | 22* | 2 | 6
CCN(CC)S(=O)(=O)c1ccc(C)c(NC(=O)CNc2cccc(S(=O)(=O)N3CCOCC3)c2)c1 | 0 | -7 | 2 | -2 | -9
CCOC(=O)c1sc(NC(=O)CN2CC(C)OC(C)C2)nc1C (stereo not drawn) | -1 | -4 | 14 | 1 | 35*
CC(=O)Nc1ccc(Oc2cc(C#N)c(C#N)cc2N2CCOCC2)cc1 | 0 | -6 | 41* | / | -21
C[C@H]1CN([C@@H](C)CO)C(=O)CCCn2cc(nn2)CO[C@@H]1CN(C)Cc1ccc(C(=O)O)cc1 | / | / | / | 3 | /
C[C@@H]1CN([C@H](C)CO)C(=O)c2cccc(NC(=O)Nc3ccccc3)c2O[C@@H]1CN(C)Cc1ccc(C(=O)O)cc1 | / | / | / | 2 | /
CC(C)NC(=O)N[C@H]1CC[C@@H](CCN)O[C@H]1CO | / | / | / | 2 | /
O=C(CN1CCCCCC1)NCC1CCCO1 (stereo not drawn) | 1 | -9 | 0 | 1 | 10
O=C(CCN(CCO)Cc1ccccc1)Nc1ccc(Br)cc1 | 1 | 14 | 6 | / | 7
Cc1onc(-c2ccc(Cl)cc2Cl)c1-c1csc(COc2ccccc2)n1 | 0 | 0 | 27* | -1 | 3
COc1ccc(Nc2nc(-c3sc(C)nc3C)cs2)cc1 | 2 | -10 | 6 | 9.1* | 3
Cc1nnc(SCCn2c(N3CC(C)CC(C)C3)nc3c2c(=O)n(C)c(=O)n3C)s1 (stereo not drawn) | 3 | -2 | 2 | / | 41*
CCCCOC(=O)Nc1ccc(C(C)C)cc1 | 0 | -5 | -4 | / | 33*
CC(C)[C@H](NC(=O)c1c(F)cccc1F)C(=O)OCC(=O)NNC(=O)c1ccccc1 | 0 | / | 21* | 3 | 8
